{
  "source": "PubChem BioAssay AID651965",
  "about": "(National Center for Advancing Translational Sciences (NCATS), 2013)",
  "note": "Among all 340,000 compounds or so, about 6,400 (1.9%) were called active. Another 4% or so got no clear call; they are omitted. Many of the other results were omitted from the sample, so actives are more common in it than they were. A number with no mark means an inactive call. Calls follow the shape of the dose curve; as a rule, active = well fitted falling curve with a large enough effect; inconclusive = small, poorly fitted or top-dose-only effect; inactive = no such curve, though single readings can be large or run the other way. Potency is read from the fitted curve at half-maximal effect.",
  "data": [
    {"target": "ATP-dependent Clp protease proteolytic subunit (Bacillus subtilis (strain 168)) (UniProt P80244)", "sequence (P80244 whole entry, looked up)": "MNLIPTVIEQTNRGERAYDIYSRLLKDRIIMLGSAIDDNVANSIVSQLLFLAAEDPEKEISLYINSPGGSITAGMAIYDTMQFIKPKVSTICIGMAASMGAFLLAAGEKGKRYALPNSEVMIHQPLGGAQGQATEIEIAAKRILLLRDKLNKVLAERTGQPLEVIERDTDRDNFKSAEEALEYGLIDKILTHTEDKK", "test": "qHTS Assay for Activators of ClpP; also: the source files actives as falling curves though it sought activators and does not explain the sign; nearly all actives have a fitted effect of over 65% in size", "conditions": "purified B. subtilis ClpP, FRET peptide cleavage, 20 min; series mostly up to 57.5 µM; activity change, negative = active: at the top concentration", "method_in_brief": "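ClpP 10 microg/mL final, pH 8 Tris/KCl buffer with BSA, glycerol, Tween-20; compound pinned in; FRET-FV substrate; RT 20 min; Ex320/Em430; ΔFRET vs ADEP 5.8 microM, DMSO, no enzyme.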", "units": {"activity change, negative = active": "%"}, "values": [
      {"smiles": "CC(=O)Nc1cnc(-c2ccc(O)cc2C)cn1", "activity change, negative = active": -2.26},
      {"smiles": "CC(C)(C)NC(=O)C(c1ccco1)N(Cc1ccc2c(c1)OCO2)C(=O)Cn1nnc2ccccc21", "note": "(stereo unspecified)", "activity change, negative = active": -0.906},
      {"smiles": "O=C(NCc1ccccn1)c1cnc2sccn2c1=O", "Potency": "28.2 µM (active)"},
      {"smiles": "Cc1ccc(Nc2ccc(C(N)=O)cc2[N+](=O)[O-])cc1", "Potency": "12.6 µM (active)"},
      {"smiles": "O=C(Nc1cccc(OCC(=O)N2CCOCC2)c1)C1CCCCC1", "activity change, negative = active": -2.02},
      {"smiles": "COc1cccc(CNC(=O)CSc2c3c(nc4cc(Cl)ccc24)CCCC3)c1", "activity change, negative = active": -1.55},
      {"smiles": "CCOc1ccc(NC(=O)N(CCC(C)C)C(C)c2ccco2)cc1", "note": "(stereo unspecified)", "Potency": "28.2 µM (active)"},
      {"smiles": "CCCCNC(=O)c1ccc(-n2c(=S)[nH]c3ccccc3c2=O)cc1", "activity change, negative = active": 0.235},
      {"smiles": "COc1cccc(CNC(=O)[C@@H]2CCCN2C(=O)[C@@H]2CCCN2C(=O)c2ccccc2)c1", "activity change, negative = active": -3.48},
      {"smiles": "Nc1ncnc2c1ncn2[C@@H]1O[C@H](C(=O)N2CCSC2)[C@@H](O)[C@H]1O", "activity change, negative = active": 0.957},
      {"smiles": "C=C1C=C(C(F)F)n2ncc(C(=O)NCCc3ccccc3OC)c2N1", "activity change, negative = active": -9.27},
      {"smiles": "CCOc1cc(C(C(=O)NCC2CCCO2)N(C(=O)Cn2nnc3ccccc32)c2cccc(OC)c2)ccc1O", "note": "(stereo unspecified)", "activity change, negative = active": -0.295},
      {"smiles": "O=Cc1c(NCCCN2CCCC2=O)c2ccccc2[nH]c1=O", "activity change, negative = active": 1.69},
      {"smiles": "COC(=O)[C@@]12C[C@@H](CC(=O)NCc3cccc(C(F)(F)F)c3)C(=O)N(Cc3ccco3)C1=CCC(C)(C)C2", "activity change, negative = active": 1.62},
      {"smiles": "COc1ccc(N2CCN(C(c3cc4ccc(C)cc4[nH]c3=O)c3nnnn3C3CCCC3)CC2)cc1", "note": "(stereo unspecified)", "activity change, negative = active": -8.89},
      {"smiles": "NS(=O)(=O)c1ccc(NC(=O)CSc2nnc3c(n2)[nH]c2ccccc23)cc1", "activity change, negative = active": 1.35},
      {"smiles": "CCc1cc(=O)oc2cc(C)cc(OC(C)C(=O)O)c12", "note": "(stereo unspecified)", "Potency": "3.55 µM (active)"},
      {"smiles": "O=C(Nc1cccc2ccccc12)NC1CC1", "activity change, negative = active": 3.85},
      {"smiles": "CSc1ncnc2c1ncn2CCCNCC1CCCCC1", "activity change, negative = active": -2.79},
      {"smiles": "c1ccc(-c2ccc3c(c2)NC(C2Nc4cc(-c5ccccc5)ccc4O2)O3)cc1", "note": "(stereo unspecified)", "activity change, negative = active": -25.4},
      {"smiles": "Cc1ccc(Nc2nc(N3CCOCC3)nc(N3CCOCC3)n2)cc1Cl", "activity change, negative = active": 1.71},
      {"smiles": "OC[C@@H]1CN(Cc2ccc(-c3ccccc3)cc2)C[C@H](n2cnc3c(NC4CCCC4)ncnc32)O1", "activity change, negative = active": -2.78},
      {"smiles": "CCOC(=O)c1cc(C)nc(S(C)(=O)=O)c1C#N", "activity change, negative = active": -4.23},
      {"smiles": "CCN(CCCNC(=O)c1cc2c(=O)n(CC)c3ccccc3c2s1)Cc1ccccc1", "Potency": "3.55 µM (active)"},
      {"smiles": "Cc1nc(-c2ccccc2)sc1-c1nc(-c2ccccc2)ncc1S(=O)(=O)c1ccccc1", "Potency": "31.6 µM (active)"},
      {"smiles": "CCNC(=O)N1CCN(S(=O)(=O)c2ccc3c(c2)OCCCO3)CC1", "activity change, negative = active": -0.0478},
      {"smiles": "CC(C)(C)CC(=O)Nc1nc(C(N)Cc2ccc(C(F)(F)F)cc2)cs1", "note": "(stereo unspecified)", "activity change, negative = active": -1.68},
      {"smiles": "COc1ccc(NC(=O)CCCC2CCCCC2)c(OC)c1", "activity change, negative = active": -2.51},
      {"smiles": "O=C(Nc1ccc2c(c1)OCCO2)C(C1CC1)N1CCC(Cc2ccccc2)CC1", "note": "(stereo unspecified)", "activity change, negative = active": -0.169},
      {"smiles": "CN1C(=O)c2ccc(NC(=O)C3CCCCC3)cc2C1=O", "Potency": "31.6 µM (active)"},
      {"smiles": "COc1ccc(Br)c(Cn2c(C)c(C(=O)NCc3cccs3)sc2=O)c1", "activity change, negative = active": 1.44},
      {"smiles": "COc1ccc2nc(/N=C(\\N)NC(=O)Nc3ccccc3)nc(C)c2c1", "Potency": "14.1 µM (active)"},
      {"smiles": "COc1ccc2nc(C)cc(Nc3cccc(C(=O)O)c3)c2c1", "activity change, negative = active": 1.33},
      {"smiles": "COC(=O)[C@]12CCCCC=C1N(CCC1=CCCCC1)C(=O)[C@H](CC(=O)N1CCSCC1)C2", "activity change, negative = active": 3.9},
      {"smiles": "CC(C)n1c(CN2CCN(Cc3ccccc3)CC2)nc2ccccc21", "activity change, negative = active": -1.63},
      {"smiles": "COc1cccc(NC(=O)Nc2ccc(F)cc2)c1", "activity change, negative = active": -0.16},
      {"smiles": "Cc1cc(NCc2ccco2)n2c(nc3ccccc32)c1C#N", "Potency": "28.2 µM (active)"},
      {"smiles": "COc1ccc(CNC(=O)c2ccc3c(O)c(S(=O)(=O)c4ccccc4)c(=O)[nH]c3c2)cc1", "activity change, negative = active": -27},
      {"smiles": "COc1ccc(CCNC(=O)COC(=O)c2cnc(Cl)c(Cl)c2)cc1", "activity change, negative = active": -4.01},
      {"smiles": "CCCCN(C(=O)c1ccc(C)o1)c1c(N)n(CCCC)c(=O)[nH]c1=O", "activity change, negative = active": 0.476},
      {"smiles": "COc1ccc(CC(N)c2csc(NC(=O)NC(c3ccccc3)c3ccccc3)n2)cc1", "note": "(stereo unspecified)", "activity change, negative = active": -2.62},
      {"smiles": "O=C(NCc1cccnc1)c1cc(C2CCCN(C(=O)C3CCCCC3)C2)on1", "note": "(stereo unspecified)", "activity change, negative = active": -0.544},
      {"smiles": "CC(=O)NC(c1cccc(F)c1)c1nc(-c2cccc(F)c2)cs1", "note": "(stereo unspecified)", "activity change, negative = active": -1.82},
      {"smiles": "COc1ccc(C(=O)N2CCCCC2c2cc(C(=O)Nc3ccccc3)no2)cc1", "note": "(stereo unspecified)", "activity change, negative = active": -1.69},
      {"smiles": "Nc1ccc(/C=C/c2ccnc3ccccc23)c([N+](=O)[O-])c1", "activity change, negative = active": 0.526},
      {"smiles": "COc1cccc(CNC(=O)c2cccnc2Sc2ccc(Cl)cc2)c1", "activity change, negative = active": 0.0811},
      {"smiles": "Cc1ccc(S(=O)(=O)NN=C2CC(C)(C)CC(=O)C2(C)C)cc1", "activity change, negative = active": -0.103},
      {"smiles": "COc1ccc(CNc2nc(-c3ccc(Cl)cc3)cc(C(F)(F)F)n2)cc1", "activity change, negative = active": 4.07},
      {"smiles": "Cc1c(-c2cccc(NC(=O)C(C)(C)C)c2)nc2ncccn12", "activity change, negative = active": 4.79},
      {"smiles": "C(=Nc1ccc(/C=C/c2ccnc3ccccc23)cc1)Nc1ccc(/C=C/c2ccnc3ccccc23)cc1", "activity change, negative = active": -6.68},
      {"smiles": "CCn1nc(C(=O)NNS(=O)(=O)c2cc(/C=C/C(=O)O)cc(OC)c2OC)c2ccccc2c1=O", "Potency": "5.62 µM (active)"}
    ]}
  ]
}
